Results from PubChem BioAssay.
Activity calls are given as the source filed them. Unless noted, the rule behind the calls is not given here.

What was measured:
[1] = system: XIP peptide (Xip251-270) binding; assay: small-molecule binders of XIP peptide, primary screen, biochemical, small-molecule microarray, fluorescence 635/667 nm, 0.1 µg/mL protein (AID 1182); conditions: fluorescent protein binding, 635 nm, higher = more signal, called active from +8 up or from −8 down
XIP peptide (Xip251-270) = assay: small-molecule binders of XIP peptide, primary screen, biochemical, small-molecule microarray, fluorescence 635/667 nm, 0.5 µg/mL protein (AID 1183); conditions: small-molecule microarray binding, fluorescence 635 nm; higher = more signal
[2] = Plasmodium falciparum growth inhibition, primary screen, strain 3D7, DAPI fluorescence, 100 nL (AID 1184);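 note: parasites grown inside human red blood cells in medium with human serum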; conditions: P. falciparum 3D7 growth, 3 d, higher = more signal
[3] = target: Homeobox protein Hox-A13 (Mus musculus) (UniProt Q62424); assay: inhibitors of HoxA13-DNA binding, primary screen, biochemical, fluorescence polarization, labeled oligonucleotide (AID 1185); conditions: 15 min, higher = more signal, called active from +8 up or from −8 down
Sequence of Homeobox protein Hox-A13 (Mus musculus) (Q62424 whole entry, looked up): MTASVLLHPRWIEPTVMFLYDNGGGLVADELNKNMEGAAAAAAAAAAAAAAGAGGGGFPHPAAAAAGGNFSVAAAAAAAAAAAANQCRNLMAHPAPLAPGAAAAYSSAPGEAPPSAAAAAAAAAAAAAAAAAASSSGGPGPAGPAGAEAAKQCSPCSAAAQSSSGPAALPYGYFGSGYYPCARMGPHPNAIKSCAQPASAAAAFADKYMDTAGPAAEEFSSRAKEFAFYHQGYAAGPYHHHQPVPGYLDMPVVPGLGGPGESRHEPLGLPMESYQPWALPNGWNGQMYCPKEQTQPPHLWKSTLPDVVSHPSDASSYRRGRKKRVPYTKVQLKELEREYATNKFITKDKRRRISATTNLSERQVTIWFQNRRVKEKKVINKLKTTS

[4] = inhibitors of hydroxyurea-induced Chk1 phosphorylation, primary screen, imaging, HeLa, phospho-Chk1 antibody, percent positive cells (AID 1186); conditions: hydroxyurea-induced phospho-Chk1 immunofluorescence imaging, higher = more signal
[5] = inhibitors of hydroxyurea-induced Chk1 phosphorylation, primary screen, imaging, HeLa, phospho-Chk1 nuclear intensity (AID 1187); conditions: hydroxyurea-induced phospho-Chk1 immunofluorescence imaging, higher = more signal

Compound | composite z-score [1] | composite z-score (XIP peptide (Xip251-270)) | z-score [2] | z-score [3] | z-score [4] | z-score [5]
Cc1cc(C)cc(N2C(=O)CS(=O)(=O)C2c2cccc([N+](=O)[O-])c2)c1 (stereo not given) | 2.64 (inactive) | 0.0376 | 0.494 | -0.0181 (inactive) | -0.0327 (inactive) | 0.353 (inactive)
O=C(CS)NCCCCCCNC(=O)[C@@H]1C[C@@H]2C(=O)N3CCC[C@H]3C(=O)N2[C@@H]1c1ccc(O)cc1 | 0.689 (inactive) | 0.422 | 0.331 | -3.65 (inactive) | -0.0018 (inactive) | 0.499 (inactive)
COc1ccc(NN2C(C(O)c3ccc(OC)c(OCc4ccccc4)c3)C=CC3C(=O)N(C4CCCCC4)C(=O)C32)cc1 (stereo not given) | -0.137 (inactive) | 0.628 | -1.02 | -1.81 (inactive) | -0.487 (inactive) | -0.892 (inactive)
CC(C)NC(=O)[C@@]1(Cc2ccccc2I)c2ccccc2C(=O)N(Cc2ccccc2)[C@H]1c1ccc(CO)cc1 | 0.257 (inactive) | 0.784 | -1.22 | -4.87 (inactive) | -0.303 (inactive) | -0.346 (inactive)
COc1cccc(C(=O)O[C@H]2CC[C@]3(C)C4=C(CCC3C2(C)C)[C@]2(C)CC[C@H]([C@H](C)CCCC(C)C)[C@@]2(C)CC4)c1 (stereo not given in full) | -0.019 (inactive) | -0.519 | -0.0127 | -0.87 (inactive) | 0.811 (inactive) | 1.77 (inactive)
C[N+](C)(C)CCCCCCNC(=O)[C@H]1C[C@H]2C(=O)N3CCC[C@H]3C(=O)N2[C@H]1c1ccc(O)cc1 | 1.07 (inactive) | 0.276 | -1.03 | 0.0641 (inactive) | -0.428 (inactive) | -0.356 (inactive)
CCOC(=O)C[C@H]1[C@H](OC(=O)c2ccccc2-c2ccccc2)[C@@H](NC(=O)c2ccc3ccccc3c2)c2cc(OCCCO)ccc2N1C(=O)c1ccc2ccccc2n1 | 0.157 (inactive) | 0.171 | -0.34 | -2.08 (inactive) | 0.308 (inactive) | -0.334 (inactive)
C=CCC(OC(C)=O)[C@@H]1[C@@H](N(Cc2cccc3ccccc23)C(=O)c2cccc3ccccc23)c2cc(OCCCO)ccc2N1C(=O)c1ccc2ccccc2n1 (stereo not given in full) | 0.376 (inactive) | 0.343 | -1.29 | -2.11 (inactive) | 0.316 (inactive) | 0.545 (inactive)
COc1ccc(CCNC(=O)[C@@]2(c3ccc([N+](=O)[O-])cc3)CC(=O)N(CC34CC5CC(CC(C5)C3)C4)[C@@H]2c2ccc(CO)cc2)cc1 | 0.349 (inactive) | 0.735 | -1.79 | -2.31 (inactive) | -0.42 (inactive) | -0.458 (inactive)
C=C(CCCC)/C(=C/C[C@H](OC(C)=O)c1ccc(CO)o1)c1cnc2ccccc2c1 | 0.0563 (inactive) | 0.515 | -0.867 | -5.74 (inactive) | 0.0298 (inactive) | -0.0373 (inactive)
O=C1O[C@H](c2ccccc2)[C@H](c2ccccc2)N2[C@H]1[C@@H](C(=O)NC[C@H](O)c1ccccc1)[C@]1(C(=O)Nc3ccc(C#CCCO)cc31)[C@H]2c1ccc(O)cc1 | -0.105 (inactive) | 0.278 | -1.23 | -0.545 (inactive) | 0.289 (inactive) | 0.0974 (inactive)
COCCOC(=O)N1C(=O)[C@@]2(c3cc(C#CC4=CCCCC4)ccc31)[C@H](C(=O)N1CCc3cc(OC)c(OC)cc3C1)[C@H]1C(=O)O[C@H](c3ccccc3)[C@H](c3ccccc3)N1[C@@H]2c1ccccc1OCCO | 0.0851 (inactive) | 0.544 | -2.23 | 2.24 (inactive) | -0.0513 (inactive) | 0.226 (inactive)
O=C1OCCC=C[C@H]2OC34C=CCN(Cc5ccccc5)C(=O)[C@H]3N(CCCCCO)C(=O)[C@@H]4C12 (stereo not given in full) | 1.16 (inactive) | -0.0335 | 0.0195 | -4.46 (inactive) | -0.218 (inactive) | 0.534 (inactive)
O=C1OCCC=C[C@H]2OC34C=CCN(Cc5ccccc5)C(=O)[C@H]3N(CCCO)C(=O)[C@@H]4C12 (stereo not given in full) | 0.17 (inactive) | -0.461 | -2.21 | -4.21 (inactive) | -0.16 (inactive) | -0.035 (inactive)
CC(C)C[C@@H]1NC(=O)[C@H]2C[C@@H](C(=O)NCCCCCNC(=O)CS)[C@@H](c3cccc(OCCO)c3)N2C1=O | 1.38 (inactive) | 0.713 | -0.159 | -3.89 (inactive) | -0.351 (inactive) | 0.184 (inactive)
COc1ccc(C(O)C2C=CC3C(=O)NC(=O)C3N2Nc2ccccn2)cc1OCc1ccccc1 (stereo not given) | 0.816 (inactive) | -0.0026 | -0.235 | -2.68 (inactive) | 0.682 (inactive) | 0.581 (inactive)
C=CCOC(=O)[C@H]1[C@@H]2C(=O)O[C@@H](c3ccccc3)[C@@H](c3ccccc3)N2[C@@H](c2ccc(OCCOC(=O)[C@@H]3C[C@@H]4C(=O)N5CCC[C@H]5C(=O)N4[C@@H]3c3ccc(O)cc3)cc2)[C@]12C(=O)Nc1ccccc12 | 0.188 (inactive) | 0.838 | -1.8 | 1.28 (inactive) | -0.788 (inactive) | -0.507 (inactive)
COCCCNC(=O)[C@@]1(c2ccc([N+](=O)[O-])cc2)CC(=O)N(CC23CC4CC(CC(C4)C2)C3)[C@@H]1c1ccc(CO)cc1 | 0.0335 (inactive) | 0.697 | -0.0493 | -5.17 (inactive) | -0.687 (inactive) | -0.404 (inactive)

Compound | composite z-score [1] | composite z-score (XIP peptide (Xip251-270)) | z-score [2] | z-score [3] | z-score [4] | z-score [5]
NCCCCCCNC(=O)[C@H]1C[C@H]2C(=O)NCC(=O)N2[C@H]1c1cccc(OCCO)c1 | 2.26 (inactive) | 0.814 | 0.005 | -2.07 (inactive) | 0.234 (inactive) | 0.495 (inactive)
CC(C)(C)OC(=O)CC[C@@]1(C(=O)NCCN2CCOCC2)N=C(c2ccc(OCCCO)cc2)O[C@@H]1c1ccccc1 | 1.38 (inactive) | 0.825 | 0.248 | -4.84 (inactive) | -0.396 (inactive) | -0.395 (inactive)
CCOC(=O)C[C@H]1[C@H](OC(=O)Cc2ccc3c(c2)OCO3)[C@@H](NC(=O)c2ccc(-c3ccccc3)cc2)c2cc(OCCCO)ccc2N1C(=O)c1ccccc1 | -0.238 (inactive) | 0.729 | -1.77 | -1.88 (inactive) | -0.467 (inactive) | -0.214 (inactive)
C=CCC(OC(C)=O)[C@@H]1[C@@H](N(Cc2ccc(-c3ccccc3)cc2)C(=O)Cc2ccc(OC)cc2)c2cc(OCCCO)ccc2N1C(=O)c1ccc2ccccc2n1 (stereo not given in full) | 0.0404 (inactive) | 0.219 | -2.87 | -1.25 (inactive) | -0.0117 (inactive) | 0.336 (inactive)
CN(C)CCCNC(=O)[C@@]1(Cc2ccccc2I)c2ccccc2C(=O)N(Cc2ccccc2C(F)(F)F)[C@H]1c1ccc(CO)cc1 | 0.165 (inactive) | 0.514 | -1.83 | -2.47 (inactive) | -0.239 (inactive) | -0.347 (inactive)
CC(C)N1C(=O)[C@@]2(c3ccc([N+](=O)[O-])cc3)CC(=O)N(CC34CC5CC(CC(C5)C3)C4)[C@@H]2c2ccc(CO)cc21 | -0.43 (inactive) | 0.52 | 0.115 | -0.734 (inactive) | 0.18 (inactive) | -0.0138 (inactive)
COC(=O)[C@@]1(Cc2ccccc2)[C@H]2c3cc(C(=O)N(C)C)n(Cc4c(-c5ccccc5)noc4C)c3C[C@H]2CN1C(=O)c1ccccc1 | 0.28 (inactive) | 0.12 | -1.74 | -2.59 (inactive) | 0.317 (inactive) | 0.0597 (inactive)
C=CC[C@@]1(C(=O)NCC(O)CO)N=C(c2ccc(OCCCO)cc2)O[C@@H]1c1ccccc1N=[N+]=[N-] (stereo not given in full) | 1.06 (inactive) | 0.885 | -1.84 | -3.62 (inactive) | -0.0138 (inactive) | 0.107 (inactive)
COc1ccc(C(O)C2C=CC3C(=O)N(c4ccccc4)C(=O)C3N2Nc2ccc([N+](=O)[O-])cc2)cc1OCc1ccccc1 (stereo not given) | 0.522 (inactive) | 0.891 | -0.303 | -1.46 (inactive) | -0.105 (inactive) | -1.67 (inactive)
Cc1ccc(S[C@]2(C(=O)NCC(C)C)CC(=O)N(Cc3ccccc3Cl)[C@@H]2c2ccc(CO)cc2)cc1 | 0.0729 (inactive) | -0.313 | 0.423 | -2.53 (inactive) | 0.259 (inactive) | 0.658 (inactive)
COCC1=C2[C@@H](CCc3ccccc3)OB(O)C[C@@H]2[C@@H]2C(=O)N(Cc3ccccc3)C(=O)[C@@H]2C1 | -0.653 (inactive) | -0.538 | 1.22 | -7.4 (inactive) | 0.141 (inactive) | 0.381 (inactive)
C=CC[C@@]1(C(=O)N2CCOCC2)N=C(c2ccc(OCCCO)cc2)O[C@@H]1c1ccccc1N=[N+]=[N-] | 1.18 (inactive) | 0.598 | -1.75 | -3.44 (inactive) | -0.217 (inactive) | -0.141 (inactive)
N[C@@H](Cc1ccccc1)Cn1cc(-c2ccccc2)nn1 | -0.259 (inactive) | -0.533 | 0.942 | -0.823 (inactive) | 0.201 (inactive) | 0.117 (inactive)
CO[C@H]1O[C@H](CO)[C@@H](OC(=O)Nc2ccc3c(c2)OCO3)[C@H](OC(=O)Nc2ccccc2)[C@H]1OC(=O)Nc1ccccc1 | 0.981 (inactive) | 0.831 | -2.49 | -4.76 (inactive) | -0.328 (inactive) | -0.439 (inactive)
[N-]=[N+]=NCc1ccccc1C[C@]1(C(=O)NCC(O)CO)N=C(c2ccc(OCCCO)cc2)O[C@H]1c1ccccc1N=[N+]=[N-] (stereo not given in full) | -0.188 (inactive) | 0.0926 | -2.25 | -3.25 (inactive) | -0.985 (inactive) | -1.52 (inactive)
Cc1ccc(S[C@]2(C(=O)NC3CC3)CC(=O)N(C3CCCCC3)[C@@H]2c2ccc(CO)cc2I)cc1 | 1.01 (inactive) | 0.784 | -1.34 | -4.11 (inactive) | -0.0105 (inactive) | 0.06 (inactive)
C=CCNC(=O)[C@@H]1[C@H]2C(=O)O[C@H](c3ccccc3)[C@H](c3ccccc3)N2[C@H](c2ccc(O)cc2)[C@@]12C(=O)N(C(=O)OCCOC)c1ccccc12 | 2.55 (inactive) | 0.525 | -2.07 | -2.07 (inactive) | 0.209 (inactive) | 0.354 (inactive)
